Molecules are shown by their SMILES. Inconclusive results are not listed. Active and inactive are the calls of the source. Unless noted, calls follow the shape of the dose curve; as a rule, active = well fitted curve in the direction sought with a large enough effect; inconclusive = small, poorly fitted or top-dose-only effect, or another doubt; inactive = no such curve, though single readings can be large; an effect the other way counts as inactive or inconclusive.

A short description of test [1]: qHTS profiling for inhibitors of Plasmodium falciparum proliferation (AID 504749). Also: potency is read from the fitted curve at half-maximal effect.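 As to activity, negative = inhibition: 0% = DMSO vehicle and full inhibition = artemisinin control.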 As to all read-outs here: nearly all actives have a fitted effect of over 60% in size. The settings on record: P. falciparum in erythrocytes, SYBR Green DNA, 72 h; for activity, negative = inhibition: at 28.7 µM (top of the series). The gist of the method:
(§1)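 Three-day growth assay of blood-stage parasites in erythrocytes (0.3% parasitemia, 2.5% hematocrit) at 37 C, 5% CO2, quantified by SYBR Green DNA staining after overnight detergent lysis.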

The next test relates to 3D7. The description is as above. The settings on record: P. falciparum in erythrocytes, SYBR Green DNA, 72 h; series mostly up to 28.7 µM. The gist of the method:
as §1

The subject of the next test is 7G8. The description is as above. The settings on record: P. falciparum in erythrocytes, SYBR Green DNA, 72 h; series mostly up to 28.7 µM. The gist of the method:
as §1

Another test concerns AA1029. Described as above. The settings on record: P. falciparum in erythrocytes, SYBR Green DNA, 72 h; series mostly up to 28.7 µM. The gist of the method: as §1
The subject of another test is AS120. The test is described as above. The settings on record: P. falciparum in erythrocytes, SYBR Green DNA, 72 h; series mostly up to 28.7 µM. The gist of the method: as §1
The next test deals with ATS189. The test is described as above. The settings on record: P. falciparum in erythrocytes, SYBR Green DNA, 72 h; series mostly up to 28.7 µM. The gist of the method:
as §1

In a further test the test system is ATS95. The test is described as above. The settings on record: P. falciparum in erythrocytes, SYBR Green DNA, 72 h; series mostly up to 28.7 µM. The gist of the method: as §1
A further test concerns C2A. The test is described as above. The settings on record: P. falciparum in erythrocytes, SYBR Green DNA, 72 h; series mostly up to 28.7 µM. The gist of the method: as §1
The test system of a further test is CP185. The description is as above. The settings on record: P. falciparum in erythrocytes, SYBR Green DNA, 72 h; series mostly up to 28.7 µM. In short, it runs like this: as §1
The test system of another test is CP191. The test is described as above. The settings on record: P. falciparum in erythrocytes, SYBR Green DNA, 72 h; series mostly up to 28.7 µM. In short, it runs like this: as §1
The test system of another test is CP192. The test is described as above. The settings on record: P. falciparum in erythrocytes, SYBR Green DNA, 72 h; series mostly up to 28.7 µM. The gist of the method: as §1
A further test deals with CP194. The description is as above. The settings on record: P. falciparum in erythrocytes, SYBR Green DNA, 72 h; series mostly up to 28.7 µM. In short, it runs like this:
as §1

The subject of the next test is CP201. The test is described as above. The settings on record: P. falciparum in erythrocytes, SYBR Green DNA, 72 h; series mostly up to 28.7 µM. The gist of the method: as §1
The subject of the next test is CP203. Described as above. The settings on record: P. falciparum in erythrocytes, SYBR Green DNA, 72 h; series mostly up to 28.7 µM. In short, it runs like this: as §1
The next test has as its system CP211. The test is described as above. The settings on record: P. falciparum in erythrocytes, SYBR Green DNA, 72 h; series mostly up to 28.7 µM. In short, it runs like this:
as §1

The nature of test [2]: Dual reporter qHTS for agonist of Pregnane X Receptor (hPXR) against the NCATS DSHEA and TCM libraries: Fluorescence readout (AID 1920058). Also: 0% is about no effect. The settings on record: PXR dual reporter cells; series mostly up to 40 µM. The gist of the method: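 hPXR-Luc HepG2 cells (2000/well) in phenol red-free medium with charcoal-stripped FBS attached for 5 h, then were exposed to compounds for about 24 h at 37 °C. Viability was read by CellTiter-Fluor fluorescence (Ex/Em 405/540 nm) after 1 h.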
On the technique in general: qHTS replaces the single test concentration by a dilution series.

The target of test [3] is Nuclear receptor subfamily 1 group I member 2 (Homo sapiens) (UniProt O75469). The test can be described thus: Dual reporter qHTS for agonist of Pregnane X Receptor (hPXR) against the NCATS DSHEA and TCM libraries: Luminescence readout (AID 1920059). Also: 0% is about no effect. The settings on record: hPXR dual reporter cells, luciferase luminescence agonist; series mostly up to 40 µM. The gist of the method:
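Luminescent PXR reporter read (ONE-Glo) after a CellTiter-Fluor viability read, following 24 h, 37C treatment of HepG2 cells stably carrying hPXR-Luc.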

Test [4] shares this target. The experiment in a line: Dual reporter qHTS for antagonist of Pregnane X Receptor (hPXR) against the NCATS DSHEA and TCM libraries: Luminescence Readout (AID 1920060).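 Also: HepG2 cells carrying hPXR luciferase reporter stimulated with rifampicin at 2 µM; 0% is about no effect.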 The settings on record: hPXR dual reporter cells, luciferase luminescence, antagonist mode; series mostly up to 40 µM. The gist of the method:
(§2)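 hPXR-Luc HepG2 cells exposed 24 h at 37 C to compounds with 2 uM rifampicin in antagonist mode; luciferase luminescence measured by ONE-Glo, with CellTiter-Fluor viability read beforehand.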

A short description of test [5]: Dual reporter qHTS for antagonist of Pregnane X Receptor (hPXR) against the NCATS DSHEA and TCM libraries: Fluorescence Readout (AID 1920061). Also: 0% is about no effect. The settings on record: PXR dual reporter cells, antagonist mode; series mostly up to 40 µM. The gist of the method:
as §2

Test [6] is described as follows: qHTS drug screen for cell cycle checkpoint inhibitors in PARPi-resistant BRCA-mutant ovarian cancer cell lines. (AID 1963452; calls by dose curve). The settings on record: PEO1/OlaR viability, CellTiter-Glo luminescence, 96 h, stronger effect = lower value. In short, it runs like this:
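PEO1, PEO4 and PEO1/OlaR ovarian cancer cells, 600 per well, exposed 96 h at 37C to a dilution series. Viability read by CellTiter-Glo luminescence, normalized to DMSO and empty wells; activity summarized as Z-AUC.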

The mark [7] stands for this setting: measured here: PEO1 parental Z-AUC.

Nuclear receptor subfamily 1 group I member 2 (Homo sapiens), sequence (O75469 whole entry, looked up): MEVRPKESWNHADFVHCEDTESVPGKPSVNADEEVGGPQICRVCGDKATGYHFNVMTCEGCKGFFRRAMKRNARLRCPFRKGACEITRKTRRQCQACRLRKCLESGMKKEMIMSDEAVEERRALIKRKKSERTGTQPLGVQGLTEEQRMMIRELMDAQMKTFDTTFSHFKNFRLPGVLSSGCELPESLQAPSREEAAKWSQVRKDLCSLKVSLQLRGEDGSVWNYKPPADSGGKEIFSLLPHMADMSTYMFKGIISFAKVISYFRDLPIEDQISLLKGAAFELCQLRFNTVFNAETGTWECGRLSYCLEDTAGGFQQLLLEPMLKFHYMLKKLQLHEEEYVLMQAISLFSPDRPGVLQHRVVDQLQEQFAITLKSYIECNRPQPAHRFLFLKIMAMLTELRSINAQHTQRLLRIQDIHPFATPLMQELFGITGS

For `CCCCCCCCCCCCCCCC[n+]1ccccc1`, the Potency in [1] (parasite line A) was 6.31 µM (active); in test [1] (parasite line B) it was 6.31 µM (active); with 3D7 it was 4.47 µM (active); with 7G8 it was 5.01 µM (active); in the test on AA1029, 5.01 µM (active); in the test with AS120, 7.94 µM (active). In addition, the Potency is 6.31 µM (active) in the test with ATS189; 7.94 µM (active) in the test on ATS95; 4.47 µM (active) in the test with C2A; 7.94 µM (active) in the test with CP185; 4.47 µM (active) in the test on CP191; 7.57 µM (active) in the test with CP192. Also, the Potency was 6.75 µM (active) in the test on CP194, 7.57 µM (active) in the test with CP201, 9.53 µM (active) in the test on CP203 and 6.75 µM (active) in the test on CP211.
As for `O=C(O)CCCC[C@@H]1SC[C@@H]2NC(=O)N[C@@H]21`, the molecule was called inactive in test [2], in test [3], in test [4] and in [5].
For `CCCCCCCCCCCCCCCC[N+](C)(C)Cc1ccccc1`, the Potency in test [1] (parasite line A) is 1.26 µM (active); in test [1] (parasite line B), 5.62 µM (active); in the test on 3D7, 3.98 µM (active); in the test with 7G8, 3.16 µM (active); in the test with AA1029, 3.16 µM (active); in the test on AS120 it was 1 µM (active). The Potency was 3.55 µM (active) in the test on ATS189; 3.55 µM (active) in the test on ATS95; 10 µM (active) in the test with C2A; 0.501 µM (active) in the test with CP185; 1 µM (active) in the test on CP191; 9.53 µM (active) in the test with CP192. In addition, the Potency was 12 µM (active) in the test on CP194, 12 µM (active) in the test with CP201 and 10.7 µM (active) in the test with CP211.
Regarding `CN1CCC(Nc2ncc3ncnc(Nc4ccc(F)c(Cl)c4)c3n2)CC1`, the Potency in test [1] (parasite line A) is 8.91 µM (active); in test [1] (parasite line B), 10 µM (active); in the test on 7G8, 2.51 µM (active); in the test with AA1029, 10 µM (active); in the test on C2A it was 11.2 µM (active).
With `Nc1ncnc2nc[nH]c12`, the activity, negative = inhibition in test [1] (parasite line A) is -12.9% (inactive); in test [1] (parasite line B), -6.26% (inactive). In addition, the Potency entry with 3D7, in the test with 7G8, in the test on AA1029, in the test with AS120, with ATS189 and with ATS95 was “inactive” in each case. Further, the Potency entry with C2A, in the test on CP185, with CP191, in the test on CP192, in the test with CP194 and with CP201 was “inactive” in each case. Further, the Potency result in the test with CP203 and with CP211 was “inactive” in each case.
On to `O=[N+]([O-])c1ccc(O)c2ncccc12`, for which the Z-AUC was -0.66 (inactive) in test [6], -0.828 in [6] (setting [7]) and -1.06 in test [6] (measured here: PEO4 Z-AUC). For the same molecule, the Potency with 3D7 was 11.2 µM (active); in the test with 7G8 it was 11.2 µM (active); with AS120 it was 10 µM (active); with C2A, 12.6 µM (active); in the test with CP191, 12.6 µM (active).
`C[C@H]1C[C@@H]2[C@H]([C@@H](O)C[C@@]3(C)[C@H]2CC[C@]3(O)C(=O)CO)[C@@]2(C)C=CC(=O)C=C12`: the Z-AUC was -1.46 (inactive) in test [6], -0.672 in test [6] (setting [7]) and -1.34 in test [6] (measured here: PEO4 Z-AUC).
Take `Nc1c2ccccc2nc2ccccc12`: the Potency in test [1] (parasite line A) is 7.94 µM (active); in [1] (parasite line B), 11.2 µM (active); in the test on 7G8 it was 3.16 µM (active); in the test on AA1029, 7.08 µM (active); in the test on AS120, 12.6 µM (active); in the test with ATS189 it was 7.08 µM (active). In addition, the Potency with ATS95 is 11.2 µM (active); with CP185, 8.91 µM (active); in the test with CP191, 11.2 µM (active); with CP192 it was 12 µM (active).
With `O=C(O)[C@H](O)[C@@H](O)[C@H](O[C@@H]1O[C@H](CO)[C@H](O)[C@H](O)[C@H]1O)[C@H](O)CO`, the Z-AUC in test [6] is 0.899 (inactive); in [6] (setting [7]) it was 1.15; in [6] (measured here: PEO4 Z-AUC), 1.21.

For the origin of these results see PubChem BioAssay (NCATS).
